Data: PMC12136788
Residue numbers refer to the chain shown, from its start. Over roughly 24,000 sequences, “enrichment r” has its median near 0.99; the highest 2% begin near 3.7. Many of the other results were omitted from the sample, so the highest values are more common in it than they were.

T1: UNK ZnF1-3 (human, UniProt Q9C0B0 31-174)
T1 sequence: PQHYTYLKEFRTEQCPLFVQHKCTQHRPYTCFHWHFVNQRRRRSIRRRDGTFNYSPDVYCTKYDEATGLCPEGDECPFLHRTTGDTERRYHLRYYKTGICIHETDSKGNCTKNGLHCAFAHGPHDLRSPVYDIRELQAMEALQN

B1: chr16:5009651:5009652:-_ENSMUSG00000022540_ENSMUST00000023191|mus_hu|FALSE|FALSE (ssRNA)
RNA: GGGAGUUCUACAGUCCGACGAUCUGCAGGGAGACGGUGAAGUAGACCAGGGCGUCGUUGAGCCAGGGGAUCACGCACUCCACUUUGUGCACGUGGCUCACCUCCAGGCGCUGAGAGCCCCACUCGAACAUGGCCCCAGGGCUACAACAGAGGAUUGAGCAUCA
B2: 133220860_133220980_1226_CDS_ENSMUSG00000043257_ENSMUST00000062118|mouse|control|control (ssRNA)
RNA: GGGAGUUCUACAGUCCGACGAUCGUAUAUUAGAGGAAGGUCCCAGGAGCACCAUGGGGGUGCAUUUUCUCCUGCAAGCCGGUAGCCUUUGUCGGCAGCUAGCUGCAGCAAGGGCUCAGGGAUGGAGGGGGCUGAGCCUGGUGACAACAGAGGAUUGAGCAUCA
B3: chr7:141441981:141441982:+_ENSG00000106028_ENST00000265304|hu_mus|hu_hu_hu_mus_False|48_88 (ssRNA)
RNA: GGGAGUUCUACAGUCCGACGAUCCUCAUGUCUUACAAACUGACGAAGUACCUGUAACACAGGUCUUCGAAACAUGGCUUCUGUUUUCUUUUCUUACUAAUCUUUAGGCUUUUCCUAAAGGAAAGAAAGAAAAGAGAAAAAUGACAACAGAGGAUUGAGCAUCA
B4: chr17:56552419:56552420:-_ENSMUSG00000013236_ENSMUST00000086828|mus_mus|mus_mus_mus_hu_False|18_78 (ssRNA)
RNA: GGGAGUUCUACAGUCCGACGAUCAAAAAAUACACUAUUUAAAAAAAAUGAAAUGUCAGAAAAAGAAGUUACACUGAGAGUUUUAAAAGAAAGCUGGAUUCUGGUCCCAGCCCAGUGGCAGGCAGGGGCAGAGCGGGGAGGAGCCAACAGAGGAUUGAGCAUCA
B5: chr17:56552419:56552420:-_ENSMUSG00000013236_ENSMUST00000086828|mus_mus|mus_mus_mus_hu_False|38_78 (ssRNA)
RNA: GGGAGUUCUACAGUCCGACGAUCAAAAAAUACACUAUUUAAAAAAAAUGAAAUGUCAGAAAAAGAAGUUACACUGAGAGUUUUAAAAGAAAGCUGGAAAAAAAAUGCAGCCCAGUGUCCCCAGGCUGCAGAGCGGGGAGGAGCCAACAGAGGAUUGAGCAUCA
B6: chr17:56552419:56552420:-_ENSMUSG00000013236_ENSMUST00000086828|mus_mus|mus_mus_mus_hu_False|48_78 (ssRNA)
RNA: GGGAGUUCUACAGUCCGACGAUCAAAAAAUACACUAUUUAAAAAAAAUGAAAUGUCAGAAAAAGAAGUUACACUGAGAGUUUUAAAAAAAAAUAAGAUUCUGGUCCCAGCCCAGUGUCCCCAGGCUGCAGAGCGGGGAGGAGCCAACAGAGGAUUGAGCAUCA
B7: chr17:56552419:56552420:-_ENSMUSG00000013236_ENSMUST00000086828|mus_mus|mus_mus_mus_hu_False|78_78 (ssRNA)
RNA: B6 RNA with A88G, A92G, U93C, A94U, A95G
B8: chr4:153332861:153332862:-_ENSG00000109670_ENST00000281708|hu_mus|FALSE|FALSE (ssRNA)
RNA: GGGAGUUCUACAGUCCGACGAUCCUCCUCUUGAUGUCUCGCUUGCUGCUGUGGAUCCUCCUCAACCACGCGAUUCAUCUGUCCCUCAUCAACCUGGCUUGAGGAAGCAUUCCCUCUCAGAGAGCCUCCAGUUCGUCGUCUUUUCAACAGAGGAUUGAGCAUCA
B9: 46544062_46544572_2905_CDS_ENSG00000123200_ENST00000242848|human|control|control (ssRNA)
RNA: GGGAGUUCUACAGUCCGACGAUCUUCUUGAGGUCGUACAACUUGGCUCAAGAGUCUGUGUUUUUCAUUUUUAUCAUCUCCACUGUUGUAGGCAUCACUGUCCGGAGAAUGUUCACGCCGGCGCUUCGGGGACUGUCUAGGGCUCAACAGAGGAUUGAGCAUCA
B10: chr2:180329438:180329439:+_ENSMUSG00000049401_ENSMUST00000029087|mus_mus|FALSE|FALSE (ssRNA)
RNA: GGGAGUUCUACAGUCCGACGAUCCUCAGAGACACCCUGAGGAUCUGGCUCCCCUGGGACCUGCUCCUGCCUGUUCCCCUCCAACUUCCUCUUCUUGCUUUCUUUGGGACUCGGGGACUUAGCCUCAUGCCUUUGGUCCCCAUCCAACAGAGGAUUGAGCAUCA
B11: chr3:150289932:150289933:+_ENSG00000144895_ENST00000460851|hu_hu|hu_hu_hu_mus_False|18_28 (ssRNA)
RNA: GGGAGUUCUACAGUCCGACGAUCCUUGUAGUUUUUAACAUCCCAUACUUCCAUUUGUCCUCGAAGAUUUCCAAAUCCAGCCAGCACUAAUAUAUGUCCAUGAGGGCUAUAGUAGGCUGCAUUACGAGGACCAGUCCCAAAGUCCAACAGAGGAUUGAGCAUCA
B12: chr16:94664382:94664383:+_ENSMUSG00000040785_ENSMUST00000117648|mus_hu|FALSE|FALSE (ssRNA)
RNA: GGGAGUUCUACAGUCCGACGAUCAAAAGCUGGUGCUGAAGAUGAAUCUGACACUGGUUUAGACUUUACAUCUGGUUUAAAUUCCCUAGCAGCUGGAUUCAGUUGUAGUUUAACUCGUACAUACUCCCCUGCUUUUGAAAUUUCCAACAGAGGAUUGAGCAUCA
B13: chr11:88707168:88707169:-_ENSMUSG00000018428_ENSMUST00000018572|mus_mus|FALSE|FALSE (ssRNA)
RNA: GGGAGUUCUACAGUCCGACGAUCAAGGGGAAGAGCGAACGCAACUGGAUUGCCAUCUUGGAGUCAGUCGAUGUGAAGUAGCUACACCUGCUCCUGGGCGACCGUCUAGGCACUCAAUCCUCCCGCCACCGCCCCCUGGCCCCCCAACAGAGGAUUGAGCAUCA
B14: chr3:184044699:184044700:+_ENSG00000114867_ENST00000411531|hu_hu|motif|central (ssRNA)
RNA: GGGAGUUCUACAGUCCGACGAUCAUUAUCUGUGCUUUCUGUGGGUACCGCUUGUUGAAGGGCUGAGAAGCGAUUCAAAGUACGGGUAGCUGGGCGAGCAGCUUCUGAUGCUGCGUCUGAGGGCUUGGCUCCUGAGCCUCCGCUCAACAGAGGAUUGAGCAUCA
B15: chrX:77155053:77155054:+_ENSG00000131174_ENST00000481445|hu_hu|motif|central (ssRNA)
RNA: GGGAGUUCUACAGUCCGACGAUCCGAACUUGGAGACGAUUUAGUGCGCUUUUGACCAAGGGAAACAUCGUGAAGGUGAAGCGGGAACUGCGGCAAUACAGCUGCUGCUUUGGUGCCAAUUCGCUUCAGGUACCCUUGAAGUGACAACAGAGGAUUGAGCAUCA
B16: chr2:153237265:153237266:-_ENSMUSG00000061411_ENSMUST00000109784|mus_mus|mus_mus_mus_hu_False|18_58 (ssRNA)
RNA: GGGAGUUCUACAGUCCGACGAUCAAAAAAAAAAAAAAAAAAGUGUCCUUGUGCCCAAAGUCUCAGGUGCUUGGAGUGCAGCUAGAAACAGCUCUUUUGGAUCCCACCUCUUUCAAAAAACAGUGUAACCAACUGGUGAGGCAGCAACAGAGGAUUGAGCAUCA
B17: chr5:71490711:71490712:+_ENSG00000131711_ENST00000296755|hu_hu|motif|central (ssRNA)
RNA: GGGAGUUCUACAGUCCGACGAUCCACAGGAGUGGGCACCUGGCCAGUGAGAUCCUUUUGGGUGGCCAGUGGCUGCUUCAGAAAGUCGGGAUGUUUGAGCUUUUCCAACCCUUCCAGGAUGUUGUACUGGGUGCUGUUCCCAGGCAACAGAGGAUUGAGCAUCA
B18: chr2:153237265:153237266:-_ENSMUSG00000061411_ENSMUST00000109784|mus_mus|mus_mus_mus_hu_False|18_28 (ssRNA)
RNA: B16 RNA with C78U, A79G, A115G
B19: chr2:153237265:153237266:-_ENSMUSG00000061411_ENSMUST00000109784|mus_mus|mus_mus_mus_hu_False|1_18 (ssRNA)
RNA: B16 RNA with C78U, A79G, G137A, A138G, G140C, C141A, A142G
B20: chr2:153237265:153237266:-_ENSMUSG00000061411_ENSMUST00000109784|mus_mus|mus_mus_mus_hu_False|18_18 (ssRNA)
RNA: B16 RNA with C78U, A79G
B21: chr2:153237265:153237266:-_ENSMUSG00000061411_ENSMUST00000109784|mus_mus|mus_mus_mus_hu_False|18_78 (ssRNA)
RNA: B16 RNA with G66A, C78U, A79G
B22: chr11:46405157:46405158:+_ENSG00000110492_ENST00000395566|hu_hu|hu_hu_hu_mus_False|8_58 (ssRNA)
RNA: GGGAGUUCUACAGUCCGACGAUCCCCUCCCCACUUUGGGCACUUGGUGUGGGCGUGAGAGGACAGGCGUGAUUGACAAAGCUAACGGGAAGACAAAAGGCACUGGUGGGUUAUAUCUUGGGCCUGUGAGAGGGAGGGGCUCCGCAACAGAGGAUUGAGCAUCA

Biological target: T1, UNK ZnF1-3
Test: nsRBNS (natural sequence RNA bind-n-seq); RBNS binding buffer (assumed for nsRBNS): 25 mM Tris pH 7.5, 150 mM KCl, 3 mM MgCl2, 0.01% Triton X-100, 500 ug/ml BSA, 20 U/ml SUPERase-In, 4 C; UNK is unkempt and MSI1 is Musashi-1; names of the RNAs are library labels; protein concentration not given here; high values mean tight binding

Binder | binding signal
B1 | 0.75 enrichment R
B2 | 1.08 enrichment R
B3 | 0.351 enrichment R
B4 | 3.82 enrichment R
B5 | 9.26 enrichment R
B6 | 9.32 enrichment R
B7 | 4.51 enrichment R
B8 | 0.439 enrichment R
B9 | 0.885 enrichment R
B10 | 0.716 enrichment R
B11 | 0.862 enrichment R
B12 | 1 enrichment R
B13 | 1.08 enrichment R
B14 | 0.754 enrichment R
B15 | 0.887 enrichment R
B16 | 4.98 enrichment R
B17 | 1.1 enrichment R
B18 | 3.55 enrichment R
B19 | 6.33 enrichment R
B20 | 5.16 enrichment R
B21 | 4.87 enrichment R
B22 | 3.13 enrichment R
